From PubChem BioAssay (Tox21)
Values joined by “and” are separate entries in the source; they are usually repeats but may differ in a detail not shown here. Identical values can stand only once. Records with an inconclusive call do not appear. Entries that show only a call come without a potency. The source holds several records for some structures; these can differ, active in one and inactive in another. Active and inactive are the calls of the source. Unless noted, calls follow the shape of the dose curve; as a rule, active = well fitted curve in the direction sought with a large enough effect in the repeat runs; inconclusive = weak or mixed curves; inactive = no such curve, though single readings can be large; an effect the other way counts as inactive or inconclusive.

Legend:
[1] = qHTS assay for small molecule agonists of the p53 signaling pathway (AID 651631; calls by dose curve; also: nearly all actives have a fitted effect of over 15% in size; also: potency is read from the fitted curve at half-maximal effect)
In short: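 Beta-lactamase reporter activity under p53 response elements was quantified in HCT-116 cells by FRET fluorescence, following 16 h incubation with test compounds at 37 °C and 2 h substrate development at room temperature.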

[2] = qHTS assay for small molecule agonists of the p53 signaling pathway - cell viability (AID 651633; calls by dose curve;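 also: p53RE-bla HCT reporter cells with a stable beta-lactamase p53 reporter; series mostly up to about 83 µM; nearly all actives have a fitted effect of over 30% in size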)
In short: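 Viability counter-read: CellTiter-Glo luminescence (30 min, room temperature) in the same p53RE-bla plates. These plates had been exposed to compounds for 16 h at 37 C.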

[3] = qHTS assay for small molecules that induce genotoxicity in human embryonic kidney cells expressing luciferase-tagged ATAD5 - cell viability (AID 651634; calls by dose curve; also: nearly all actives have a fitted effect of over 25% in size)
In short: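 HEK293T cells carrying luciferase-tagged ATAD5, 2,000 cells/well, exposed to compound for 15.5 hr at 37C. Viability read as live-cell protease activity by CellTiter-Fluor fluorescence after 30 min at 37C.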

[4] = qHTS assay to test for compound auto fluorescence at 590 nm (red) in HepG2 cells (AID 720674)
In short: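 1 hr compound incubation on HepG2 cells, 37 C, 5% CO2; plate read ex 540 nm / em 590 nm; intensities reported as Rose Bengal sodium equivalents.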

[5] = qHTS assay to test for compound auto fluorescence at 535 nm (green) in HepG2 cells (AID 720675)
[6] = qHTS assay to test for compound auto fluorescence at 460 nm (blue) in HEK293 cells (AID 720678)
In short: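 Measured: blue fluorescence (Ex 405/Em 460 nm) of compound-treated HEK293 cells, incubated overnight at 37C with 5% CO2 and scaled to triamterene equivalents.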

[7] = qHTS assay to test for compound auto fluorescence at 590 nm (red) in HEK293 cells (AID 720679)
In short: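 Using HEK293 cells at 2,000 per well, the screen added 23 nL of each compound after cell attachment and incubated overnight (37C, 5% CO2). The plate reader then captured red-label fluorescence, Ex/Em 540/590nm.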

[8] = qHTS assay to test for compound auto fluorescence at 535 nm (green) in HEK293 cells (AID 720680)
[9] = qHTS assay to test for compound auto fluorescence at 460 nm (blue) in HEK293 cell free culture (AID 720681)
In short: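 Blue fluorescence (Ex 405/Em 460 nm, triamterene-equivalent) was read immediately after pin transfer of compound or DMSO into medium (DMEM, 10% FBS) without cells.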

[10] = qHTS assay to test for compound auto fluorescence at 535 nm (green) in HEK293 cell free culture (AID 720682)
In short: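 Each library compound, or DMSO control, is added by pintool to medium alone, comprising DMEM and 10% FBS. Emission at 535 nm following 485 nm excitation is quantified against fluorescein.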

[11] = qHTS assay to test for compound auto fluorescence at 590 nm (red) in HEK293 cell free culture (AID 720683)
In short: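 Red-channel autofluorescence of compounds in culture medium (DMEM, 10% FBS), no cells, measured at 540/590 nm. Rose Bengal sodium is the reference fluorophore for equivalence.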

[12] = qHTS assay to test for compound auto fluorescence at 590 nm (red) in HepG2 cell free culture (AID 720684)
In short: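 Steps: dispense MEM/10% FBS medium, no cells; pin compound or DMSO vehicle; read red channel, Ex/Em 540/590 nm. Output given as Rose Bengal sodium equivalents.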

[13] = qHTS assay to test for compound auto fluorescence at 460 nm (blue) in HepG2 cell free culture (AID 720685)
In short: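 Compound (23 nL) or DMSO pinned into cell-free MEM with 10% FBS; blue fluorescence read at 405/460 nm excitation/emission, expressed as auto-fluorescence equivalency to triamterene.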

[14] = qHTS assay to test for compound auto fluorescence at 535 nm (green) in HepG2 cell free culture (AID 720686)
[15] = qHTS assay to test for compound auto fluorescence at 460 nm (blue) in HepG2 cells (AID 720687)
In short: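 Blue-channel autofluorescence (Ex/Em 405/460 nm, triamterene-equivalent) was measured after 1 hr compound exposure at 37 C, 5% CO2. Cells were HepG2, plated overnight at 37 C in MEM plus 10% FBS.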

[16] = qHTS assay for small molecules that induce genotoxicity in human embryonic kidney cells expressing luciferase-tagged ATAD5 (AID 651632); also: nearly all actives have a fitted effect of over 15% in size
In short: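 HEK293T cells carrying luciferase-tagged ATAD5 were given compound or DMSO vehicle and incubated 16 hr at 37C, 5% CO2. Luciferase activity was read after 30 min at room temperature with Amplite; a rise signals genotoxic stress.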

[17] = qHTS assay for small molecule disruptors of the mitochondrial membrane potential - cell viability (AID 720634; calls by dose curve;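 also: human HepG2 liver cancer cells; series mostly up to about 83 µM; nearly all actives have a fitted effect of over 20% in size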)
In short: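 HepG2 cells, 2,000 per well, attached overnight, then treated 1 hr at 37 C, 5% CO2. Viability read as ATP by CellTiter-Glo luminescence after 30 min at room temperature. Read in the same wells as the m-MPI membrane-potential dye assay.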

[18] = qHTS assay for small molecule disruptors of the mitochondrial membrane potential (AID 720635); also: potency is read from the fitted curve at half-maximal effect
In short: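 Mitochondrial membrane potential tracked with Mito-MPS dye, red aggregates (ex 540/em 590 nm) against green monomers (ex 490/em 535 nm). Compound treatment 1 hr at 37C, dye 30 min in HepG2.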

[19] = target: Glucocorticoid receptor (Homo sapiens) (UniProt P04150); experiment: qHTS assay to identify small molecule agonists of the glucocorticoid receptor (GR) signaling pathway (AID 720691; active = well fitted activation curve with a large enough effect in the signal ratio in the repeat runs, not every such curve was filed as active; the % refers to the signal ratio)
Glucocorticoid receptor (Homo sapiens), sequence (P04150 whole entry, looked up): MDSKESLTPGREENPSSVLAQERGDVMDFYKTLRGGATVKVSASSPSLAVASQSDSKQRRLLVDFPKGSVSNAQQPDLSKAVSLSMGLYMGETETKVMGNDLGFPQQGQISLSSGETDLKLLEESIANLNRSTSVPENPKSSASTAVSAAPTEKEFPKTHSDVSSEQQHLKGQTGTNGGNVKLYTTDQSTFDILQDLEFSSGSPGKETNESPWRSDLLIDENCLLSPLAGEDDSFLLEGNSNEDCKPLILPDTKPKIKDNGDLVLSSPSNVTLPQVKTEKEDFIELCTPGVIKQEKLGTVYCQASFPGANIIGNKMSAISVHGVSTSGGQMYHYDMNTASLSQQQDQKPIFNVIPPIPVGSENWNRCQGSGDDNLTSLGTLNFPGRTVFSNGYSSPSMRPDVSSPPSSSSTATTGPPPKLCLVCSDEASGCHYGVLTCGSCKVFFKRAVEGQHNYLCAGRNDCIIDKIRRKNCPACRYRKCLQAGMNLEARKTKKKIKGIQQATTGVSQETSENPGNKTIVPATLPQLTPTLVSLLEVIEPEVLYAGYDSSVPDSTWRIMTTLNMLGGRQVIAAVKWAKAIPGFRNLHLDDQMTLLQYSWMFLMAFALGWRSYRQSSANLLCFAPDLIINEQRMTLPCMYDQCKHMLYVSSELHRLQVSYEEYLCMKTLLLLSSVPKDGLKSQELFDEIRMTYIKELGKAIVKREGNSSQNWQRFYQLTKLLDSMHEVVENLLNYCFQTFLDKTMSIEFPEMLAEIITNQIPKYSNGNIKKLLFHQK
In short: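 GR-bla HeLa cells carrying a GRE-driven beta-lactamase reporter, exposed to compounds for 18 h at 37 C. Reporter activation read as fluorescence after 2 h with LiveBLAzer B/G FRET substrate at room temperature.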

[20] = target: Glucocorticoid receptor (Homo sapiens) (UniProt P04150); experiment: qHTS assay to identify small molecule antagonists of the glucocorticoid receptor (GR) signaling pathway (AID 720692; active = well fitted inhibition curve with a large enough effect in the signal ratio in the repeat runs, not every such curve was filed as active; the % refers to the signal ratio; also: potency is read from the fitted curve at half-maximal effect)
In short: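 GR-bla HeLa cells carrying a GRE-driven beta-lactamase reporter received compound after 4 h plating, then dexamethasone (5 nM final). After 18 h at 37C, the FRET substrate was loaded for 2 h at room temperature and fluorescence read.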

SMILES | Potency [1] | Potency [2] | Potency [3] | outcome [4] | outcome [5] | outcome [6] | outcome [7] | outcome [8] | outcome [9] | outcome [10] | outcome [11] | outcome [12] | outcome [13] | outcome [14] | outcome [15] | Potency [16] | Potency [17] | Potency [18] | outcome [19] | Potency [20]
Oc1ccc(Cl)cc1 | inactive | inactive | inactive | inactive | inactive | inactive | inactive | inactive | inactive | inactive | inactive | inactive | inactive | inactive | inactive |  |  |  |  | 
CC(=O)/C=C/c1ccccc1 |  | inactive | inactive | inactive | inactive | inactive | inactive | inactive |  | inactive | inactive | inactive | inactive | inactive | inactive | inactive | inactive | inactive | inactive | inactive
Cc1cccc(N)c1 |  |  |  | inactive | inactive | inactive | inactive | inactive | inactive | inactive | inactive | inactive | inactive | inactive | inactive | inactive | inactive | inactive |  | 
COC(C)(C)CCCC(C)C/C=C/C(C)=C/C(=O)OC(C)C (configuration not stated) | inactive |  |  | inactive |  | inactive |  | inactive |  |  | inactive | inactive | inactive | inactive | inactive | inactive | inactive | inactive and 21.3 µM (active) |  | 
C/C=C/c1ccc2c(c1)OCO2 | inactive | inactive |  | inactive | inactive | inactive |  | inactive | inactive | inactive | inactive | inactive | inactive | inactive | inactive |  | inactive | 62.3 µM (active) |  | 
CNC(=O)O/N=C/C(C)(C)SC | inactive |  |  | inactive | inactive | inactive | inactive |  |  |  | inactive | inactive | inactive | inactive | inactive | inactive | inactive |  | inactive | inactive
CN1C(=O)CCS(=O)(=O)C1c1ccc(Cl)cc1 (configuration not stated) |  |  | inactive | inactive |  | inactive | inactive |  |  | inactive | inactive | inactive | inactive | inactive | inactive | inactive | inactive | inactive | inactive | inactive
CCNc1nc(Cl)nc(NC(C)C)n1 | inactive |  |  | inactive | inactive | inactive | inactive | inactive |  |  | inactive | inactive | inactive | inactive | inactive | inactive |  |  | inactive | inactive
CN(C)NC(=O)CCC(=O)O | inactive | inactive |  | inactive | inactive | inactive |  | inactive | inactive |  | inactive | inactive | inactive | inactive | inactive |  | inactive | inactive |  | 
C[C@]12CC[C@H](O)CC1=CC[C@@H]1[C@@H]2CC[C@]2(C)C(=O)CC[C@@H]12 |  |  | inactive | inactive | inactive | inactive | inactive | inactive |  |  | inactive | inactive | inactive | inactive | inactive | inactive | inactive |  |  | 43.7 µM (active) and 43.6 µM (active)
O=C(O)Cc1ccccc1 |  | inactive | inactive | inactive |  | inactive |  | inactive | inactive |  | inactive | inactive | inactive | inactive | inactive | inactive | inactive | inactive |  | 
O=C(O)CCCc1ccc(N(CCCl)CCCl)cc1 | 23.7 µM (active) and 61.4 µM (active) and 34.4 µM (active) |  |  | inactive |  | inactive | inactive | inactive |  |  | inactive | inactive | inactive | inactive | inactive | inactive | inactive | inactive |  | 
ClC(Cl)c1ccccc1 |  | inactive | inactive | inactive | inactive | inactive |  | inactive |  |  | inactive | inactive | inactive | inactive | inactive | inactive | inactive | inactive | inactive | inactive
Oc1c(Br)cc(Br)cc1Br |  | inactive | inactive | inactive |  | inactive |  |  | inactive | inactive | inactive | inactive | inactive | inactive | inactive | inactive | inactive | 48.7 µM (active) and 54.5 µM (active) |  | 
CC12CC1(C)C(=O)N(c1cc(Cl)cc(Cl)c1)C2=O (configuration not stated) |  | inactive | inactive | inactive | inactive | inactive |  | inactive |  |  | inactive | inactive | inactive | inactive | inactive | inactive |  |  | inactive | inactive
OC[C@@H](O)[C@H]1O[C@@H]2O[C@H](C(Cl)(Cl)Cl)O[C@@H]2[C@H]1O |  |  |  | inactive | inactive | inactive | inactive | inactive |  |  | inactive | inactive | inactive | inactive | inactive | inactive | inactive | inactive | inactive | inactive
